# According to PubChem BioAssay (Tox21):
# Values joined by “and” are separate entries in the source; they are usually repeats but may differ in a detail not shown here. Equal entries are not always repeated. Inconclusive results are not listed. Where a call stands in place of a potency, no number is given. Some compounds were tested as several samples or in several runs, with calls that do not always agree. Active and inactive are the calls of the source. Unless noted, calls follow the shape of the dose curve; as a rule, active = well fitted curve in the direction sought with a large enough effect in the repeat runs; inconclusive = weak or mixed curves; inactive = no such curve, though single readings can be large; an effect the other way counts as inactive or inconclusive.
# Legend:
# [1] = qHTS assay to identify small molecule antagonists of the estrogen receptor alpha (ER-alpha) signaling pathway using the BG1 cell line (AID 743080; calls by dose curve;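 also: BG1 cells stimulated with 17beta-estradiol alongside compound; nearly all actives have a fitted effect of over 25% in size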); settings: BG1Luc4E2 ERE-luciferase antagonist mode, luminescence; activity change, negative = inhibition: at 70.3 µM (top of the series) unless noted
# Procedure, shortened: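 Quantitative HTS on the Tox21 10K library: BG1 cells with endogenous ER-alpha and ERE-luciferase reporter, 17beta-estradiol stimulation, 21.5 h compound exposure, luminescence endpoint with parallel fluorescence cytotoxicity counter-read.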
# [2] = qHTS assay to identify aromatase inhibitors - cell viability counter screen (AID 743084);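 also: cells stimulated with testosterone during compound exposure; nearly all actives have a fitted effect of over 55% in size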; also: potency is read from the fitted curve at half-maximal effect
# [3] = qHTS assay to identify small molecule that activate the aryl hydrocarbon receptor (AhR) signaling pathway - cell viability counter screen (AID 743086);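 also: HepG2 liver cells carrying the AhR DRE luciferase reporter; nearly all actives have a fitted effect of over 45% in size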
# Procedure, shortened: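 Cytotoxicity counter screen: CellTiter-Fluor signal (30 min, 37 C) in 4000 HepG2 cells/well carrying the DRE-luciferase reporter, following 24 h compound exposure at 37 C.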
# [4] = molecular target: Peroxisome proliferator-activated receptor gamma (Homo sapiens) (UniProt P37231); assay: qHTS assay to identify small molecule agonists of the peroxisome proliferator-activated receptor gamma (PPARg) signaling pathway (AID 743094; active = well fitted activation curve with a large enough effect in the signal ratio in the repeat runs, not every such curve was filed as active; the % refers to the signal ratio)
# Procedure, shortened: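 Fluorescence-based beta-lactamase readout in HEK293H PPARg UAS-bla cells after 17 h compound exposure (37C) and 1 h B/G FRET substrate incubation at room temperature.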
# [5] = molecular target: Peroxisome proliferator-activated receptor gamma (Homo sapiens) (UniProt P37231); assay: qHTS assay to identify small molecule antagonists of the peroxisome proliferator-activated receptor gamma (PPARg) signaling pathway (AID 743191; calls by dose curve; also: nearly all actives have a fitted effect of over 30% in size)
# Procedure, shortened: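 Beta-lactamase reporter under UAS control in HEK293H PPARg-bla cells; compound treatment 17 h at 37C. Read-out: fluorescence intensity after 1 h room-temperature incubation with LiveBLAzer B/G FRET substrate.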
# [6] = qHTS assay to identify small molecule antagonists of the peroxisome proliferator-activated receptor gamma (PPARg) signaling pathway - cell viability counter screen (AID 743194); settings: Potency: co-treated with 50 nM rosiglitazone unless noted; also: nearly all actives have a fitted effect of over 55% in size; also: potency is read from the fitted curve at half-maximal effect
# Procedure, shortened: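 Viability was measured as CellTiter-Glo luminescence in GeneBLAzer PPARg UAS-bla HEK293H cells. These cells had been exposed 17 h at 37 C to compounds together with rosiglitazone at 50 nM final, with the beta-lactamase readout taken in the same wells.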
# [7] = qHTS assay for small molecule agonists of the antioxidant response element (ARE) signaling pathway - cell viability counter screen (AID 743203; calls by dose curve; also: nearly all actives have a fitted effect of over 55% in size; also: potency is read from the fitted curve at half-maximal effect)
# Procedure, shortened: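 Parallel cytotoxicity read-out for the ARE-bla screen: HepG2 reporter cells, 16 hrs with compounds, then CellTiter-Glo luminescence.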
# [8] = qHTS assay for small molecule activators of the heat shock response signaling pathway - cell viability counter screen (AID 743209); also: nearly all actives have a fitted effect of over 50% in size; also: potency is read from the fitted curve at half-maximal effect
# Procedure, shortened: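 To flag cytotoxic compounds, HSE-bla HeLa cells plated at 1500 cells/well were dosed for 5 h at 37 C, followed by the reporter FRET read and then CellTiter-Glo, with luminescence recorded 30 min after reagent addition.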
# [9] = qHTS assay to identify small molecule antagonists of the thyroid receptor (TR) signaling pathway - cell viability counter screen (AID 743064); also: nearly all actives have a fitted effect of over 50% in size; also: potency is read from the fitted curve at half-maximal effect
# Procedure, shortened: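 In-well cytotoxicity read by CellTiter-Fluor (30 min, 37 C) following 23.5 h exposure of GH3 cells bearing a TRE-luciferase sensor. Compounds were added alongside 1 nM (final) T3 to drive TR transactivation.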
# [10] = qHTS assay to identify small molecule antagonists of the estrogen receptor alpha (ER-alpha) signaling pathway - cell viability counter screen (AID 743074; calls by dose curve; also: nearly all actives have a fitted effect of over 45% in size; also: potency is read from the fitted curve at half-maximal effect)
# [11] = qHTS assay to identify small molecule antagonists of the estrogen receptor alpha (ER-alpha) signaling pathway using the BG1 cell line - cell viability counter screen (AID 743081);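 also: compound given together with 17beta-estradiol as the ER stimulus; nearly all actives have a fitted effect of over 45% in size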; also: potency is read from the fitted curve at half-maximal effect
# Aromatase (Homo sapiens) = Aromatase (Homo sapiens) (UniProt P11511); assay: qHTS assay to identify aromatase inhibitors (AID 743083); also: nearly all actives have a fitted effect of over 55% in size; also: potency is read from the fitted curve at half-maximal effect
# [12] = molecular target: Aryl hydrocarbon receptor (Homo sapiens) (UniProt P35869); assay: qHTS assay to identify small molecule that activate the aryl hydrocarbon receptor (AhR) signaling pathway (AID 743085);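 also: HG2L7.5c1 human HepG2 liver cells with stably integrated DRE-driven firefly reporter; nearly all actives have a fitted effect of over 15% in size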
# Procedure, shortened: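 Luminescence (ONE-Glo) from a dioxin-responsive-element luciferase reporter in HG2L7.5c1 HepG2 cells after 24 hr compound exposure at 37C; viability measured by CellTiter-Fluor fluorescence beforehand.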
# [13] = qHTS assay for small molecule agonists of the antioxidant response element (ARE) signaling pathway (AID 743202; active = well fitted activation curve with a large enough effect in the signal ratio in the repeat runs, not every such curve was filed as active; the % refers to the signal ratio)
# Procedure, shortened: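 Beta-lactamase reporter activity, read as fluorescence intensity, reflects ARE/Nrf2 pathway induction in HepG2 cells after 16 h compound exposure at 37 C; substrate loading was 2 h at room temperature.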
# [14] = system: thyroid hormone receptor (rat, GH3 cells); assay: qHTS assay to identify small molecule agonists of the thyroid receptor (TR) signaling pathway (AID 743066; calls by dose curve)
# [15] = qHTS assay to identify small molecule antagonists of the thyroid receptor (TR) signaling pathway (AID 743065); also: nearly all actives have a fitted effect of over 55% in size; also: potency is read from the fitted curve at half-maximal effect
# Procedure, shortened: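 Antagonism measured as loss of luciferase signal in GH3 cells stably carrying a TRE-luciferase reporter, co-treated with compound and T3 (1 nM final) for 23.5 h at 37 C. Viability was read in the same well by CellTiter-Fluor.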
# [16] = molecular target: Estrogen receptor (Homo sapiens) (UniProt P03372); assay: qHTS assay to identify small molecule antagonists of the estrogen receptor alpha (ER-alpha) signaling pathway (AID 743069; active = well fitted curve in the direction sought with a large enough effect in the signal ratio in the repeat runs, not every such curve was filed as active; the % refers to the signal ratio)
# Procedure, shortened: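 Fluorescence intensity from a beta-lactamase FRET substrate served as the read-out. Cells: HEK293 with stably integrated ER-alpha-UAS-bla reporter. Agonist 17beta-estradiol was co-added with compounds; incubation 18 hr at 37C, substrate 2 hr at room temperature.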
# [17] = molecular target: Estrogen receptor (Homo sapiens) (UniProt P03372); assay: qHTS assay to identify small molecule agonists of the estrogen receptor alpha (ER-alpha) signaling pathway (AID 743075; calls by dose curve)
# [18] = molecular target: Estrogen receptor (Homo sapiens) (UniProt P03372); assay: qHTS assay to identify small molecule agonists of the estrogen receptor alpha (ER-alpha) signaling pathway using the BG1 cell line (AID 743079); also: nearly all actives have a fitted effect of over 20% in size; also: potency is read from the fitted curve at half-maximal effect
# Sequence of Aryl hydrocarbon receptor (Homo sapiens) (P35869 whole entry, looked up): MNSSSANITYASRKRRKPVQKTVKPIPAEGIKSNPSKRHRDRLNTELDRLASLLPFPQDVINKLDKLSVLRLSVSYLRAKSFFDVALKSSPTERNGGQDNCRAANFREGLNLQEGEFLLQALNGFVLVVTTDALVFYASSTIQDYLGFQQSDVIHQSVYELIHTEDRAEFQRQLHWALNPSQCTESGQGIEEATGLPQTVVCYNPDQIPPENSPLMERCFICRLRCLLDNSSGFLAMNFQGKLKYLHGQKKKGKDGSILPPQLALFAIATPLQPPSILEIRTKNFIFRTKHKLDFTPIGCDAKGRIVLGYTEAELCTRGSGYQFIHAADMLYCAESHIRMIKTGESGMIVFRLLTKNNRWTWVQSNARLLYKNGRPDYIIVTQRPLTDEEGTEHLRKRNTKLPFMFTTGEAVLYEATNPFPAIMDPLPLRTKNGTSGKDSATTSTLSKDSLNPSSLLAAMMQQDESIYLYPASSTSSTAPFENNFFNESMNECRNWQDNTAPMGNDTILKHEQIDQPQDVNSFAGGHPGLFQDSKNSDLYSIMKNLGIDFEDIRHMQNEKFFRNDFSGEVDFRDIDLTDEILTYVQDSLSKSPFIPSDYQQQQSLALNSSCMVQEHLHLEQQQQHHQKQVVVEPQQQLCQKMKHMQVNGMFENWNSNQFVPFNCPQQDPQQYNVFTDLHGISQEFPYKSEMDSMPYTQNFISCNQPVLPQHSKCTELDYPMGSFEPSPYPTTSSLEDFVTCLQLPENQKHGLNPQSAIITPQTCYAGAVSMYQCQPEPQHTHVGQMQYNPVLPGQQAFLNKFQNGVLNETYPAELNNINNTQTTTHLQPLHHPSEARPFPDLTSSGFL
# Sequence of Aromatase (Homo sapiens) (P11511 whole entry, looked up): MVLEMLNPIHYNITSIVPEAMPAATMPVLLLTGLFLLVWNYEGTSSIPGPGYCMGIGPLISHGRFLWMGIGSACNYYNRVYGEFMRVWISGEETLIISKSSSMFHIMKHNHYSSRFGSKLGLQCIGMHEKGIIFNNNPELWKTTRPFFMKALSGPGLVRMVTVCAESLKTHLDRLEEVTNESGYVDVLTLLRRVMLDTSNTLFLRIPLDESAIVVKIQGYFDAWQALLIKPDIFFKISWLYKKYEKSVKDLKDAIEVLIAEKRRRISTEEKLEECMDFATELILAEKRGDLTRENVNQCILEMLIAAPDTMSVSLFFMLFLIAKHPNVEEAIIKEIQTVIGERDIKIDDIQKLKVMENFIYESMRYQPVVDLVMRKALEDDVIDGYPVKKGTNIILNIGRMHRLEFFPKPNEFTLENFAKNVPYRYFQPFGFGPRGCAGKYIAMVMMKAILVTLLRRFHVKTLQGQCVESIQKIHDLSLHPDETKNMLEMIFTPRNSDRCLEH
# Sequence of Peroxisome proliferator-activated receptor gamma (Homo sapiens) (P37231 whole entry, looked up): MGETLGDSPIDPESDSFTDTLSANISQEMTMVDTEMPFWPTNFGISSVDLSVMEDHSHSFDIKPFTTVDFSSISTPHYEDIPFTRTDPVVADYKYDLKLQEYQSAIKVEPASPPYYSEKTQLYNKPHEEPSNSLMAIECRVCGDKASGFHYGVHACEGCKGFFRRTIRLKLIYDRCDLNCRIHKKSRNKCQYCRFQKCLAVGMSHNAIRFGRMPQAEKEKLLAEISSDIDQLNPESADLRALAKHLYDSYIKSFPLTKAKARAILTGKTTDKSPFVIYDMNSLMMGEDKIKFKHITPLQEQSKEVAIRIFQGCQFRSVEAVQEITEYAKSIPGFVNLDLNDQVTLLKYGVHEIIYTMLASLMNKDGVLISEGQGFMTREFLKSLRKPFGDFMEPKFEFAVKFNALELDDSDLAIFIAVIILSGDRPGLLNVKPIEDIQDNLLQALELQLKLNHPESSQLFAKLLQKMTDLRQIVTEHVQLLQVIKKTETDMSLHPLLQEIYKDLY
# Sequence of Estrogen receptor (Homo sapiens) (P03372 whole entry, looked up): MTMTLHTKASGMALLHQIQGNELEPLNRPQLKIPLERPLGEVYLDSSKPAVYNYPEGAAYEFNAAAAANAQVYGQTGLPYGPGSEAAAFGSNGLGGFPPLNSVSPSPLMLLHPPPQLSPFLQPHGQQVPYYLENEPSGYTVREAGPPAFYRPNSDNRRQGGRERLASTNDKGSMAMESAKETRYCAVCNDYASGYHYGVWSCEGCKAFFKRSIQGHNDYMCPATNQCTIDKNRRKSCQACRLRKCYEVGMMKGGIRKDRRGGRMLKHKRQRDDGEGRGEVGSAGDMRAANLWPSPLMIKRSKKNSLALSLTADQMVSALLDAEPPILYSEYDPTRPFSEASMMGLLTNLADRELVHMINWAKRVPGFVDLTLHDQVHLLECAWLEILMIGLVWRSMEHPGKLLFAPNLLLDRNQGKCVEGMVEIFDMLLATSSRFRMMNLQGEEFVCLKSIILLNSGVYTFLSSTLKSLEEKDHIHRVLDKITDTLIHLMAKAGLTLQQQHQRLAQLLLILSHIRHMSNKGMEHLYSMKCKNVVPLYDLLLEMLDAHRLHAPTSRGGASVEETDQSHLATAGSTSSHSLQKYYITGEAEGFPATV
smiles,measurement,setting,value
CCCCCCCCCCn1cc[n+](C)c1,"activity change, negative = inhibition",[1],-3.71% [at 95 µM] (active)
same,Potency,[2],24.6 µM (active) and inactive
same,Potency,[3],inactive
same,outcome,[4],inactive
same,Potency,[5],inactive
same,Potency,[6],22.1 µM [setting not given] (active) and 24.6 µM [setting not given] (active) and 4.89 µM [setting not given] (active)
same,Potency,[7],inactive
same,Potency,[8],39.3 µM (active)
CCn1cc[n+](C)c1C,Potency,[9],inactive
same,Potency,[10],inactive
same,Potency,[11],inactive
same,Potency,Aromatase (Homo sapiens),inactive
same,Potency,[2],inactive
same,Potency,[12],inactive
same,outcome,[4],inactive
same,Potency,[5],inactive
same,Potency,[6],inactive
same,Potency,[7],inactive
same,Potency,[8],inactive
CCCCCCCCCCCCn1cc[n+](C)c1,Potency,[9],4.4 µM (active) [middle of 6 runs]
same,Potency,[13],inactive
CC[n+]1ccccc1,Potency,[9],inactive and 34.1 µM (active)
same,Potency,[14],inactive
same,Potency,[10],inactive
same,Potency,[1],inactive
same,Potency,[11],inactive and 30.4 µM (active)
same,Potency,Aromatase (Homo sapiens),inactive and 54 µM (active)
same,Potency,[2],inactive and 54 µM (active)
same,outcome,[4],inactive
same,Potency,[5],inactive
same,Potency,[6],inactive
same,Potency,[7],inactive
same,Potency,[8],inactive
CCCC[n+]1ccccc1C,Potency,[9],inactive
same,Potency,[10],inactive
same,Potency,[11],inactive
same,Potency,Aromatase (Homo sapiens),inactive
same,Potency,[2],inactive
same,Potency,[6],inactive
same,Potency,[7],inactive
same,Potency,[8],inactive
CCCCCCCCn1cc[n+](C)c1,Potency,[9],54.4 µM (active)
same,Potency,[15],27.3 µM (active) and 54.9 µM (active)
same,Potency,[14],inactive
same,Potency,[11],inactive
same,Potency,Aromatase (Homo sapiens),34.3 µM (active) and 27.5 µM (active) and 55 µM (active)
same,Potency,[2],inactive
same,Potency,[12],inactive
same,Potency,[6],inactive
same,Potency,[7],inactive
same,Potency,[8],inactive
CCCC[n+]1ccc(C)cc1,Potency,[9],inactive and 30.5 µM (active)
same,Potency,[14],inactive
same,Potency,[10],inactive and 48.7 µM (active)
same,Potency,[11],inactive
same,Potency,Aromatase (Homo sapiens),inactive and 19.4 µM (active)
same,Potency,[2],inactive
same,Potency,[6],inactive and 48.7 µM [setting not given] (active)
same,Potency,[7],inactive
same,Potency,[8],54.7 µM (active) and inactive
N#CS,Potency,[9],inactive
same,Potency,[15],inactive
same,Potency,[14],inactive
same,Potency,[10],inactive
same,Potency,[11],inactive
same,Potency,Aromatase (Homo sapiens),inactive
same,Potency,[2],inactive
same,Potency,[6],inactive
same,Potency,[7],inactive
same,Potency,[8],inactive
CC(=O)O,Potency,[9],inactive
same,Potency,[14],inactive
same,Potency,[10],inactive
same,Potency,[11],inactive
same,Potency,Aromatase (Homo sapiens),inactive
same,Potency,[2],inactive
same,Potency,[6],inactive
same,Potency,[7],inactive
same,Potency,[8],inactive
CCCCCCn1cc[n+](C)c1,Potency,[9],inactive
same,Potency,[15],inactive
same,Potency,[14],inactive
same,Potency,[11],inactive
same,Potency,Aromatase (Homo sapiens),inactive
same,Potency,[2],inactive
same,Potency,[12],inactive
same,Potency,[6],inactive
same,Potency,[7],inactive
same,Potency,[8],inactive
Oc1cccc2cccnc12,Potency,[14],inactive
same,Potency,[10],inactive
same,Potency,[11],inactive
same,Potency,[2],1.38 µM (active) and 686 nM (active)
same,Potency,[6],inactive
same,Potency,[7],inactive and 4.33 µM (active)
same,Potency,[8],876 nM (active) and inactive and 710 nM (active)
CN(C)[C@@H]1C(=O)C(C(N)=O)=C(O)[C@@]2(O)C(=O)C3=C(O)c4c(O)cccc4[C@@](C)(O)[C@H]3[C@H](O)[C@@H]12,Potency,[9],inactive
same,Potency,[14],inactive
same,Potency,[10],inactive
same,Potency,[11],inactive
same,Potency,Aromatase (Homo sapiens),inactive
same,Potency,[2],inactive
same,Potency,[3],inactive
same,outcome,[4],inactive
same,Potency,[5],inactive
same,Potency,[6],inactive
same,Potency,[7],inactive
same,Potency,[8],inactive
C[N+](C)(C)Cc1ccccc1,Potency,[9],inactive
same,Potency,[14],inactive
same,Potency,[16],inactive
same,Potency,[10],inactive
same,Potency,[17],inactive
same,Potency,[18],inactive
same,Potency,[1],inactive
same,Potency,[11],inactive
same,Potency,Aromatase (Homo sapiens),inactive
same,Potency,[2],inactive
same,Potency,[3],inactive
same,outcome,[4],inactive
same,Potency,[6],inactive
same,Potency,[7],inactive
same,Potency,[8],inactive
O=c1[nH]c(=O)n(Cl)c(=O)n1Cl,Potency,[9],inactive
same,Potency,[14],inactive
same,Potency,[10],inactive
same,Potency,[11],inactive
same,Potency,Aromatase (Homo sapiens),inactive
same,Potency,[2],inactive
same,outcome,[4],inactive
same,Potency,[5],inactive
same,Potency,[6],inactive
same,Potency,[7],inactive
same,Potency,[8],inactive
COCC(=O)N(c1c(C)cccc1C)C(C)C(=O)OC (stereo unspecified),Potency,[9],inactive
same,Potency,[16],inactive
same,Potency,[10],inactive
same,Potency,[17],inactive
same,Potency,[18],inactive
same,Potency,[1],inactive
same,Potency,[11],inactive
same,Potency,Aromatase (Homo sapiens),inactive
same,Potency,[2],inactive
same,outcome,[4],inactive
same,Potency,[5],inactive
same,Potency,[6],inactive
same,Potency,[7],inactive
same,Potency,[8],inactive
O=P1(N(CCCl)CCCl)NCCCO1 (stereo unspecified),Potency,[9],inactive
same,Potency,[14],inactive
same,Potency,[16],inactive
same,Potency,[10],inactive
same,Potency,[17],inactive
same,Potency,[18],inactive and 27.3 µM (active)
same,Potency,[1],inactive
same,Potency,[11],inactive
same,Potency,Aromatase (Homo sapiens),inactive
same,Potency,[2],inactive
same,Potency,[3],inactive
same,outcome,[4],inactive
same,Potency,[5],inactive
same,Potency,[6],inactive
same,Potency,[7],inactive
same,Potency,[8],inactive
O=C(O)c1ccccc1O,Potency,[9],inactive
same,Potency,[14],inactive
same,Potency,[10],inactive
same,Potency,[11],inactive
same,Potency,[3],inactive
same,Potency,[6],inactive
same,Potency,[7],inactive
same,Potency,[8],inactive
CCC[N+]1(C)CCCC1,Potency,[9],inactive
same,Potency,[10],inactive
same,Potency,[11],inactive
same,Potency,[6],inactive
same,Potency,[7],inactive
same,Potency,[8],inactive
O=S(=O)(O)O,Potency,[9],inactive
same,Potency,[10],inactive
same,Potency,[11],inactive
same,Potency,Aromatase (Homo sapiens),inactive
same,Potency,[2],inactive
same,Potency,[12],inactive
same,Potency,[6],inactive
same,Potency,[7],inactive
same,Potency,[8],inactive
CCCCCCCCCCCC(=O)O,Potency,[9],inactive
same,Potency,[14],inactive
same,Potency,[10],inactive
same,Potency,[11],inactive
same,Potency,[2],inactive
same,Potency,[3],inactive
same,Potency,[6],inactive
same,Potency,[7],inactive
same,Potency,[8],inactive
